# Laboratory results: PMC11006913
# Experiments:
# [1] = biological target: NKX2-5 (Homo sapiens, UniProt P52952 125-210, R139K); experiment: PBM; 200 nM protein, PBS; conditions: dsDNA, one strand shown
# [2] = biological target: NKX2-5 (Homo sapiens, UniProt P52952 125-210); experiment: PBM; 200 nM protein, PBS; conditions: dsDNA, one strand shown
# Sequence of NKX2-5 (Homo sapiens, UniProt P52952 125-210) (P52952 125-210): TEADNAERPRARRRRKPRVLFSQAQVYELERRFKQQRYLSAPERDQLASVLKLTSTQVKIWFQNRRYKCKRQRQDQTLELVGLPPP
# Sequence of NKX2-5 (Homo sapiens, UniProt P52952 125-210, R139K) (P52952 125-210 R139K): as the sequence (P52952 125-210) above, with R15K counted along it
Sequence,binding signal [1],binding signal [2]
CCGTCCCG,"8.71 upbm affinity estimate (log intensity, higher = more binding, comparable within an allelic series)","8.66 upbm affinity estimate (log intensity, higher = more binding, comparable within an allelic series)"
ACCGCGGG,"8.49 upbm affinity estimate (log intensity, higher = more binding, comparable within an allelic series)","8.44 upbm affinity estimate (log intensity, higher = more binding, comparable within an allelic series)"
ACCAAACC,"8.82 upbm affinity estimate (log intensity, higher = more binding, comparable within an allelic series)","8.9 upbm affinity estimate (log intensity, higher = more binding, comparable within an allelic series)"
ATAAGCGG,"10.3 upbm affinity estimate (log intensity, higher = more binding, comparable within an allelic series)","10.3 upbm affinity estimate (log intensity, higher = more binding, comparable within an allelic series)"
ACTCTACT,"10.7 upbm affinity estimate (log intensity, higher = more binding, comparable within an allelic series)","10.8 upbm affinity estimate (log intensity, higher = more binding, comparable within an allelic series)"
TGCGCGCA,"9.19 upbm affinity estimate (log intensity, higher = more binding, comparable within an allelic series)","9.1 upbm affinity estimate (log intensity, higher = more binding, comparable within an allelic series)"
ACGTCCCG,"8.76 upbm affinity estimate (log intensity, higher = more binding, comparable within an allelic series)","8.79 upbm affinity estimate (log intensity, higher = more binding, comparable within an allelic series)"
CCGCACGG,"8.63 upbm affinity estimate (log intensity, higher = more binding, comparable within an allelic series)","8.62 upbm affinity estimate (log intensity, higher = more binding, comparable within an allelic series)"
CACAGCCC,"9.06 upbm affinity estimate (log intensity, higher = more binding, comparable within an allelic series)","9.02 upbm affinity estimate (log intensity, higher = more binding, comparable within an allelic series)"
AAAGTGCC,"11.6 upbm affinity estimate (log intensity, higher = more binding, comparable within an allelic series)","11.7 upbm affinity estimate (log intensity, higher = more binding, comparable within an allelic series)"
ACTGGCCC,"8.91 upbm affinity estimate (log intensity, higher = more binding, comparable within an allelic series)","8.87 upbm affinity estimate (log intensity, higher = more binding, comparable within an allelic series)"
CACAGCCG,"8.68 upbm affinity estimate (log intensity, higher = more binding, comparable within an allelic series)","8.68 upbm affinity estimate (log intensity, higher = more binding, comparable within an allelic series)"
AGCCACTC,"11.6 upbm affinity estimate (log intensity, higher = more binding, comparable within an allelic series)","11.5 upbm affinity estimate (log intensity, higher = more binding, comparable within an allelic series)"
CCACTAGA,"11.3 upbm affinity estimate (log intensity, higher = more binding, comparable within an allelic series)","11.2 upbm affinity estimate (log intensity, higher = more binding, comparable within an allelic series)"
CGGTTTGC,"8.63 upbm affinity estimate (log intensity, higher = more binding, comparable within an allelic series)","8.59 upbm affinity estimate (log intensity, higher = more binding, comparable within an allelic series)"
CAATACTC,"10.2 upbm affinity estimate (log intensity, higher = more binding, comparable within an allelic series)","10.2 upbm affinity estimate (log intensity, higher = more binding, comparable within an allelic series)"
CCGGGCCA,"9.01 upbm affinity estimate (log intensity, higher = more binding, comparable within an allelic series)","8.94 upbm affinity estimate (log intensity, higher = more binding, comparable within an allelic series)"

Sequence,binding signal [1],binding signal [2]
GGCAAGCC,"8.94 upbm affinity estimate (log intensity, higher = more binding, comparable within an allelic series)","8.92 upbm affinity estimate (log intensity, higher = more binding, comparable within an allelic series)"
CACAAGAG,"11.1 upbm affinity estimate (log intensity, higher = more binding, comparable within an allelic series)","11 upbm affinity estimate (log intensity, higher = more binding, comparable within an allelic series)"
CACTACAC,"10.6 upbm affinity estimate (log intensity, higher = more binding, comparable within an allelic series)","10.7 upbm affinity estimate (log intensity, higher = more binding, comparable within an allelic series)"
CCTGGGCA,"8.92 upbm affinity estimate (log intensity, higher = more binding, comparable within an allelic series)","9.12 upbm affinity estimate (log intensity, higher = more binding, comparable within an allelic series)"
CTCTTATC,"11.5 upbm affinity estimate (log intensity, higher = more binding, comparable within an allelic series)","11.4 upbm affinity estimate (log intensity, higher = more binding, comparable within an allelic series)"
CCCTTGAC,"11.1 upbm affinity estimate (log intensity, higher = more binding, comparable within an allelic series)","11.1 upbm affinity estimate (log intensity, higher = more binding, comparable within an allelic series)"
GCAGACCA,"9.14 upbm affinity estimate (log intensity, higher = more binding, comparable within an allelic series)","9.12 upbm affinity estimate (log intensity, higher = more binding, comparable within an allelic series)"
ATCCTTAG,"10.5 upbm affinity estimate (log intensity, higher = more binding, comparable within an allelic series)","10.5 upbm affinity estimate (log intensity, higher = more binding, comparable within an allelic series)"
AACGCGGA,"8.76 upbm affinity estimate (log intensity, higher = more binding, comparable within an allelic series)","8.8 upbm affinity estimate (log intensity, higher = more binding, comparable within an allelic series)"
CGCCAGGA,"8.64 upbm affinity estimate (log intensity, higher = more binding, comparable within an allelic series)","8.64 upbm affinity estimate (log intensity, higher = more binding, comparable within an allelic series)"
CGACACTC,"10.6 upbm affinity estimate (log intensity, higher = more binding, comparable within an allelic series)","10.5 upbm affinity estimate (log intensity, higher = more binding, comparable within an allelic series)"
GCCGGCAA,"9.18 upbm affinity estimate (log intensity, higher = more binding, comparable within an allelic series)","8.86 upbm affinity estimate (log intensity, higher = more binding, comparable within an allelic series)"
CACTAAGC,"10.7 upbm affinity estimate (log intensity, higher = more binding, comparable within an allelic series)","10.6 upbm affinity estimate (log intensity, higher = more binding, comparable within an allelic series)"
AGCACTAG,"10.6 upbm affinity estimate (log intensity, higher = more binding, comparable within an allelic series)","10.6 upbm affinity estimate (log intensity, higher = more binding, comparable within an allelic series)"
ACAGCGCC,"8.89 upbm affinity estimate (log intensity, higher = more binding, comparable within an allelic series)","8.85 upbm affinity estimate (log intensity, higher = more binding, comparable within an allelic series)"
CCCGTCAG,"9.01 upbm affinity estimate (log intensity, higher = more binding, comparable within an allelic series)","9.04 upbm affinity estimate (log intensity, higher = more binding, comparable within an allelic series)"
